# Measured values from PubChem BioAssay AID1479 (National Center for Advancing Translational Sciences (NCATS), 2009).
# In all, about 280,000 compounds went through this assay and about 820 (0.29%) were called active. A call without a number means that no potency is given here. Another 1% or so got no clear call; they are omitted. This is one part of a sample in which actives are shown more often than they occur. Calls come from the whole dose curve; as a rule, active = well fitted curve in either direction with a large enough effect; inconclusive = small, poorly fitted or top-dose-only effect; inactive = flat fitted curve, though single readings scatter.
# Experiment: Total Fluorescence Counterscreen for Inhibitors of the Interaction of Thyroid Hormone Receptor and Steroid Receptor Coregulator 2
# Conditions: TRb/SRC2 Texas Red total fluorescence interference; series mostly up to 106 µM
# Source text: NIH Molecular Libraries Probe Production Network [MLPCN]
# NIH Chemical Genomics Center [NCGC]
# Assay Provider: R. Kip Guy, St. Jude Children's Research Hospital
# Thyroid receptor (TR) regulates many homeostatic processes including basal metabolism, cardiovascular function, body weight, and lipid trafficking. TR modulators are potential therapeutics for obesity and hyperlipidemias but current thyroid analogs have undesirable side effects, particularly cardiac stimulation. To identify inhibitors that specifically prevent the interaction of TR with the steroid receptor […] 2 (SRC2), a fluorescence polarization assay was screened. This assay detects interaction of the ligand-binding domain of human TRb with a Texas Red labeled SRC2 peptide, corresponding to a 20 amino acid region of the nuclear receptor interaction domain (Arnold et al., 2006). Total fluorescence (555 nm excitation and 632 nm emission) was measured to identify potential fluorescent and light absorbing compounds. Such compounds may be artifacts that interfere with the fluorescence polarization assay.
# Arnold, L. A.; Estebanez-Perpina, E.; Togashi, M.; Shelat, A.; Ocasio, C. A.; McReynolds, A. C.; Nguyen, P.; Baxter, J. D.; Fletterick, R. J.; Webb, P.; Guy, R. K. A high-throughput screening method to identify small molecule inhibitors of thyroid hormone receptor coactivator binding. Sci STKE 2006, p 13.
# NCGC Assay Protocol Summary:
# For screening, 5 uL/well 0.6 uM TRb and 20 nM SRC2 Texas Red in protein buffer (20mM Tris hydrochloride, 100mM NaCl, 10% glycerol, 1mM EDTA, 0.01% NP-40, 1mM DTT, 1uM T3 and 5% DMSO) was dispensed into black solid 1536-well plates (Grenier) using a solenoid-based dispenser. Following transfer of 23 nL compound or DMSO vehicle by a pin tool, the plates were centrifuged 15 s at 1000 RPM and incubated 5 hr at ambient temperature. The plates were read by an Envision (Perkin Elmer) to detect fluorescence polarization of SRC2 Texas Red (555 nm excitation and 632 nm emission). Data were normalized to unbound (all components except TRb) and bound SRC2 Texas Red controls. Total fluorescence (TF) was calculated as follows: TF = S + 2P where S and P are fluorescence readings in the parallel and perpendicular channels, respectively.
# Keywords: NIH Roadmap, MLPCN, MLI, MLSMR, qHTS, NCGC, qHTS, thyroid hormone receptor, steroid receptor coactivator, fluorescence polarization
# Potency is the fitted concentration of half-maximal effect; tags give direction and shape of the fitted curve or compound fluorescence and quenching.
row,Compound,Potency
1,Cc1cccc(Cc2c(C)nc3nc(SCc4ccccc4Cl)nn3c2C)c1,inactive
2,CCCCNC(=O)CCNC(=O)c1ccc(C(C)(C)C)cc1,inactive
3,c1ccc(CNc2ncnc3[nH]ncc23)cc1,inactive
4,Cc1oc2ccc(O)c(CN3CCC(C)CC3)c2c1C(=O)Nc1ccccc1,inactive
5,Cc1ccccc1OCCSc1nc2ccc(NC(=O)c3ccco3)cc2s1,inactive
6,CC(Sc1oc(-c2ccco2)nc1S(=O)(=O)c1ccc(Br)cc1)c1ccccc1 (configuration not stated),inactive
7,COc1cc(OC)c(-n2cc(-c3ccc(Cl)cc3)[nH]c2=O)cc1Cl,126 µM [quencher] (active)
8,COc1ccc(S(=O)(=O)NCc2cccn2Cc2cccc(C)c2)cc1Cl,inactive
9,Cn1c(=O)c2c(ncn2CC(=O)Nc2cccc(C(F)(F)F)c2)n(C)c1=O,inactive
10,OCCC(F)(F)C(F)(F)C(F)(F)C(F)(F)C(F)(F)C(F)(F)C(F)(F)C(F)(F)F,inactive
11,CCc1ccccc1N1C(=O)CN(S(=O)(=O)CC)CC1(C)C(=O)NC1CCCCC1 (configuration not stated),17.8 µM [quencher] (active)
12,O=C(NCCc1ccccc1)c1ccc2c(c1)N(Cc1ccccc1)C(=O)c1ccccc1S2(=O)=O,inactive
13,CCN(CC)c1nn2c(=O)c(C(=O)NCCc3ccccc3)cnc2s1,inactive
14,CCCSc1nc2sc3c(c2c(=O)n1-c1cccc(Br)c1)CC(C)(C)OC3,inactive
15,Cc1ccc(-n2nc(C)c3c(C)cc(=O)n(CC(=O)Nc4ccc(C(C)C)cc4)c32)cc1,inactive
16,Cc1ccc(N)c(S(=O)(=O)O)c1,inactive
17,CCOC(=O)c1ccc(NC(=O)c2csc3c2CCCCC3)cc1,inactive
18,CCCC(=O)Nc1ccc(NC(=O)c2sc3ccccc3c2Cl)cc1,1.26 µM [quencher] (active)
19,CCCNC(=O)C(CC)n1nc(CC)n2c(cc3oc(C)cc32)c1=O (configuration not stated),22.4 µM [quencher] (active)
20,Cc1ccc(S(=O)(=O)N(Cc2nc(-c3ccc(Cl)cc3)no2)C2CCCCC2)cc1,inactive
21,CC(=O)N1CCCc2cc(S(=O)(=O)N3CCC(C(=O)NCc4ccc(F)cc4)CC3)ccc21,inactive
22,O=C(Nc1ccc2c(c1)OCO2)c1ccc(N2C(=O)c3ccccc3C2=O)cc1,0.0079 µM [quencher] (active)
23,COc1ccc(OC)c(CN2C(=O)CCC2(C)C(=O)NC2CCCCCC2)c1 (configuration not stated),inactive
24,COc1ccccc1CNC(=O)c1ccccc1NC(=O)c1nsc2ccccc12,inactive
25,N#C/C(=C\c1ccc(N2CCOCC2)o1)C(=O)N1CCOCC1,inactive

row,Compound,Potency
1,CCCCNC(=O)c1ccc2c(c1)NC(=O)C(C(C)C)N2 (configuration not stated),0.0562 µM [quencher] (active)
2,Cn1c(=O)[nH]c(=O)c2c1nc(NCCc1ccccc1)n2Cc1ccc(F)cc1,inactive
3,COC(=O)c1ccc(CSc2nncn2N)cc1,inactive
4,Fc1ccc(CN2CCc3nc(Nc4ccccc4)ncc3C2)cc1F,inactive
5,COCCCNC(=O)c1c(NC(=O)c2cc(=O)c3cc(C)c(C)cc3o2)sc2c1CCCC2,inactive
6,CCOc1cc(C2c3c(-c4ccc(Br)cc4)n[nH]c3C(=O)N2c2ccc(Cl)cc2)ccc1O (configuration not stated),inactive
7,CCOC(=O)c1ccc(NC(=O)CCS(=O)(=O)c2ccc(C)cc2)cc1,inactive
8,Cc1[nH]c2ccccc2c1C(c1ccccc1)c1cccs1 (configuration not stated),inactive
9,COc1ccc(CCNC(=O)CCCCn2c(=O)c3ccccc3n(Cc3ccccc3C)c2=O)cc1OC,inactive
10,CC(=O)N(CCN(C(C)=O)C(C)=O)C(C)=O,inactive
11,COc1cccc(CNC(=O)c2ccc3c(c2)N(Cc2ccc(C(F)(F)F)cc2)C(=O)c2ccccc2S3)c1OC,31.6 µM [quencher] (active)
12,Fc1ccc(-c2nn(-c3ccccc3Cl)c3c2cnc2ccccc23)cc1,inactive
13,Cc1cccc(C(C)C)c1NC(=O)C(NS(=O)(=O)c1cccc2nsnc12)c1ccccc1 (configuration not stated),inactive
14,CC(Nc1ccc(-c2nc(-c3ccco3)no2)cc1[N+](=O)[O-])c1ccccc1 (configuration not stated),inactive
15,COc1cccc(CC2(CO)CCCN(CC3=Cc4cc(OC)ccc4OC3)C2)c1 (configuration not stated),inactive
16,Cc1ccc(S(=O)(=O)N2CCCc3cc(NS(=O)(=O)c4cc(C)ccc4C)ccc32)cc1,inactive
17,Cc1cc(C)c(N)c(Cl)c1,inactive
18,Cn1nnnc1SCCCNCc1ccc(Cl)cc1,inactive
19,O=C(CCSCc1ccccc1F)N1CCN(c2ccc(Cl)cc2)CC1,inactive
20,Cc1c2cnn(-c3ccccc3)c(=O)c2c(C)n1C(C)C(=O)Nc1ccc(Br)cc1F (configuration not stated),inactive
21,COCCNc1ncnc2c1c(-c1ccccc1)cn2-c1ccc(C)c(Cl)c1,inactive
22,COc1ccccc1N1CCN(c2ncnc3onc(-c4ccc(F)cc4)c23)CC1,inactive
23,CN(Cc1ccccc1)C(=O)CCS(=O)(=O)c1cc(Br)cc2c1N(C(=O)C1CC1)CC2,inactive
24,CCN(c1ccc(Cl)cc1)S(=O)(=O)c1nnc(NC(=O)c2ccco2)s1,inactive
25,Cn1c(SCC(=O)N2CCCc3ccccc32)ncc(C(=O)Nc2ccc(F)cc2)c1=O,inactive

row,Compound,Potency
1,CCn1c2ccccc2c2cc(NC(=O)COc3ccc(C)cc3C)ccc21,inactive
2,COc1ccc(C)cc1N(CC(=O)N1CCC(C)CC1)S(=O)(=O)c1ccc(C)cc1,inactive
3,CN(C)S(=O)(=O)c1cccc(NC(=S)NCc2ccc3c(c2)OCO3)c1,inactive
4,CCn1cc(C(=O)N2CCN(c3cc(Cl)ccc3C)CC2)c(=O)c2cc(S(=O)(=O)N3CCCC3)ccc21,inactive
5,CCOc1ccc2nc(C(=O)N3CCCC(C)C3)sc2c1 (configuration not stated),inactive
6,CCn1c(=O)cc(OCC(=O)Nc2cc(Cl)c(OC)cc2OC)c2ccccc21,inactive
7,CCc1cccc(C)c1Nc1c(-c2ccc(N(C)C)cc2)nc2ncccn12,inactive
8,COCCOC(=O)c1sc(=S)n(CCOC)c1N,50.1 µM [fluorescent] (active)
9,Cc1ccc(/C=N/NC(=S)Nc2cccc(S(=O)(=O)N(C)C)c2)o1,inactive
10,CCOC(=O)c1cccc(NC(=O)c2cc(S(=O)(=O)N3CCCC(C)C3)cn2C)c1 (configuration not stated),inactive
11,O=C(CC1N=C2c3ccccc3N=C(SCc3cccc(Cl)c3)N2C1=O)NCc1ccc2c(c1)OCO2 (configuration not stated),inactive
12,O=C(Nc1ccc2nccnc2c1)c1ccco1,inactive
13,COc1cc2ccccc2cc1C(=O)Nc1cccc(-c2nc3ccccc3o2)c1,inactive
14,CCc1c(C(=O)O)c(=O)cnn1-c1ccc(Cl)cc1,inactive
15,O=C(Nc1ccc2c(c1)OCCO2)c1ccc(Cl)c(S(=O)(=O)N2CCCCC2)c1,inactive
16,CCc1cccc(NC(=O)Cn2nc(CC)n3c(cc4cc(C)ccc43)c2=O)c1,inactive
17,Cc1ccc(-c2cn3c(n2)sc2cc(C(=O)NCc4cccs4)ccc23)c(C)c1,inactive
18,CCc1nnc2c3ccccc3nc(N3CCN(c4ccc(C)cc4C)CC3)n12,inactive
19,COc1ccccc1NC(=O)CSc1oc(-c2ccco2)nc1S(=O)(=O)c1ccc(Br)cc1,inactive
20,CC1CCN(S(=O)(=O)c2ccc3c(c2)N(CC(=O)NCc2ccccc2Cl)C(=O)CO3)CC1,inactive
21,CCc1ccccc1NC(=O)CSc1nc(C)c(C(=O)Nc2ccccc2)c(-c2ccc(Cl)cc2)c1C#N,inactive
22,Cc1nn(-c2ccc(F)cc2)c(-n2cccc2)c1C(=O)N1CCN(c2ccccc2)CC1,inactive
23,CCCC/C=C/CCCCO,inactive
24,Cc1csc2nc(COC(=O)c3ccc(NC(=O)COc4ccccc4F)cc3)cc(=O)n12,inactive
25,COC(=O)c1ccc(NC(=O)CCc2c(C)nc3c(c(C)nn3-c3ccc(C)cc3)c2C)cc1,inactive

row,Compound,Potency
1,CC(C)(C)OC(=O)N1CCC(c2c(C(=O)Nc3ccc4c(c3)OCO4)cnn2-c2ccccc2)CC1,inactive
2,COc1ccc(OC)c(NC(=O)CSC2=Nc3ccccc3C3=NC(CC(=O)NCc4ccc(F)cc4)C(=O)N23)c1 (configuration not stated),inactive
3,CC1CCCN(c2nc3c(S(=O)(=O)c4ccc(C(C)C)cc4)nnn3c3ccsc23)C1 (configuration not stated),inactive
4,O=C(Nc1ccc(OC(F)(F)F)cc1)c1cc2c(=O)n3ccccc3nc2s1,inactive
5,Cc1ccccc1CN1C(=O)c2ccccc2Sc2ccc(C(=O)NCCCN3CCOCC3)cc21,inactive
6,Cc1ccccc1CNC(=O)C1CCCN(S(=O)(=O)N(C)c2ccc(F)cc2)C1 (configuration not stated),inactive
7,CN(C(=O)CSc1nnc(NC(=O)Nc2ccccc2)s1)c1ccccc1,inactive
8,COc1ccccc1NC(=O)c1cc(C2CC2)nc2c1c(C)nn2-c1ccc(C)cc1,inactive
9,COc1ccc(N2CCN(c3nc(-c4ccccc4F)nc4ccccc34)CC2)cc1,inactive
10,CC1(C)C(=O)N(Cl)C(=O)N1Cl,inactive
11,COc1ccc(CNc2nc(-c3ccccc3)nn2C(=O)c2ccccc2OC)cc1,inactive
12,O=C(Nc1nnc(S(=O)(=O)N2CCCc3ccccc32)s1)c1cccc(F)c1,inactive
13,COc1ccc(-c2nn(CC(=O)Nc3ccccc3F)c3c2cnc2ccc(F)cc23)cc1,inactive
14,COc1ccc(CNC(=O)Cc2coc3ccc(C(C)C)cc23)cc1,inactive
15,COc1cccc(-c2nc(S(=O)(=O)c3ccc(C)cc3)c(NCc3ccccc3)o2)c1,inactive
16,COc1ccc(CCN2C(=O)N(c3cccc(OC)c3)C(=O)C2CC(=O)Nc2ccccc2)cc1 (configuration not stated),inactive
17,CN(C)c1ccc(N/C=C/C(=O)C(F)(F)F)cc1,44.7 µM [fluorescent] (active)
18,CC(C)(C)c1ccc(NC(=O)NCc2ccco2)cc1,inactive
19,CC(=O)c1cccc(Nc2ccc3cc(S(=O)(=O)N4CCC(C)CC4)ccc3n2)c1,inactive
20,CC1CN(C(=O)N2CCC(C(=O)NCc3ccco3)CC2)c2cc(Cl)ccc2O1 (configuration not stated),inactive
21,O=C(Nc1ccc(F)cc1F)c1cnn(-c2ccc(F)cc2)c1-n1cccc1,inactive
22,COc1ccccc1NC(=O)CN1C(=O)c2ccccc2Sc2ccc(C(=O)N3CCCC3)cc21,inactive
